The values that follow come from PubChem BioAssay (NCI).

Each structure is given as a SMILES string. Compounds without any hit were thinned out: in the full panel of roughly 83,000, 20% have a hit.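 96-well plates, one dose, 48 hours. Percent growth reported; active if below 10.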 Unmarked numbers belong to inactive results. Calls of active or inactive are those of the source.

Holding throughout (test): NCI-60 one-dose screen, 48 h (100 = growth as untreated, 0 = no growth, -100 = all killed)
One test deals with NCI-H23 lung. The settings on record: 10 µM unless noted.
The next test relates to NCI-H226 lung. The conditions noted are these: 10 µM unless noted.
A further test deals with NCI-H322M lung. The settings on record: 10 µM unless noted.
The subject of another test is HOP-62 NSCLC. The conditions noted are these: 10 µM unless noted.
The next test relates to NCI-H460 lung. The settings on record: 10 µM unless noted.
For a further test, the system named is HOP-92 NSCLC. The settings on record: 10 µM unless noted.
The test system of the next test is NCI-H522 lung. The settings on record: 10 µM unless noted.
In another test the test system is A549/ATCC NSCLC. The conditions noted are these: 10 µM unless noted.
In the next test the test system is 786-0 renal. The conditions noted are these: 10 µM unless noted.
A further test relates to COLO 205 colon. The settings on record: 10 µM unless noted.
For a further test, the system named is DU-145 prostate. The conditions noted are these: 10 µM unless noted.
A further test concerns K-562 leukemia. The settings on record: 10 µM unless noted.
A further test concerns MALME-3M melanoma. The conditions noted are these: 10 µM unless noted.
The subject of a further test is MDA-MB-231 breast. The conditions noted are these: 10 µM unless noted.
A further test concerns RXF 393 renal. The conditions noted are these: 10 µM unless noted.
A further test has as its system SF-268 CNS. The settings on record: 10 µM unless noted.
The test system of another test is SF-295 CNS. The conditions noted are these: 10 µM unless noted.
For another test, the system named is SF-539 CNS. The settings on record: 10 µM unless noted.
In another test the test system is UACC-257 melanoma. The settings on record: 10 µM.
A further test concerns M14 melanoma. The settings on record: 10 µM unless noted.

Take `COc1cc(-c2nc(SCc3ccc(C)cc3)[nH]c(=O)c2C#N)ccc1OCc1ccccc1`: the growth in the test on NCI-H23 lung is 106%; in the test on NCI-H226 lung it was 96.2%; in the test with NCI-H322M lung it was 104%; in the test on HOP-62 NSCLC, 104%; with NCI-H460 lung it was 104%; in the test with HOP-92 NSCLC, 113%. For the same compound, the growth in the test with NCI-H522 lung was 95.6%; in the test on A549/ATCC NSCLC, 102%; in the test on 786-0 renal it was 103%; with COLO 205 colon, 119%; in the test on DU-145 prostate, 106%; in the test with K-562 leukemia it was 87.9%. In addition, the growth with MALME-3M melanoma was 94.5%; in the test with MDA-MB-231 breast, 104%; in the test on RXF 393 renal, 108%; in the test with SF-268 CNS, 97.6%; in the test on SF-295 CNS, 106%; with SF-539 CNS, 101%. The growth is 96.9% in the test on UACC-257 melanoma and 105% in the test with M14 melanoma.

As to `CC(C)SC1=NC(=C(C(=N1)NC2=ClC=CC=C2)C#N)C3=CC=CC=C3`, the growth with NCI-H23 lung is 37.7%; in the test with NCI-H226 lung, 69.3%; in the test on NCI-H322M lung, 28%; in the test with HOP-62 NSCLC, 72.9%; in the test on NCI-H460 lung, 22.2%; in the test with HOP-92 NSCLC, 76.6%. The growth in the test with NCI-H522 lung was 84.5%; in the test with A549/ATCC NSCLC it was 35.2%; in the test on 786-0 renal, 34.7%; with COLO 205 colon it was 71.4%; in the test on DU-145 prostate, 81.2%; in the test with K-562 leukemia, 59.6%. Also, the growth in the test with MALME-3M melanoma is 65.4%; in the test with MDA-MB-231 breast it was 78.9%; in the test on RXF 393 renal, 69.3%; in the test with SF-268 CNS, 78.4%; with SF-295 CNS, 52.8%; in the test on SF-539 CNS it was 44.9%. In addition, the growth with UACC-257 melanoma is 100%; in the test on M14 melanoma, 89.1%.

Turning to `COc1cc(CNC(=O)/C=C/c2ccccc2)ccc1OCC(=O)NO`, the growth with NCI-H23 lung is 103%; in the test with NCI-H226 lung, 97.4%; in the test on NCI-H322M lung, 103%; in the test with HOP-62 NSCLC, 102%; in the test on NCI-H460 lung it was 109%; in the test with HOP-92 NSCLC, 98.4%. For the same compound, the growth in the test on NCI-H522 lung is 89.9%; with A549/ATCC NSCLC, 101%; with 786-0 renal it was 103%; in the test on COLO 205 colon, 102%; with DU-145 prostate, 103%; with K-562 leukemia, 88.9%. Also, the growth is 84.9% in the test on MALME-3M melanoma; 98.4% in the test on MDA-MB-231 breast; 111% in the test with RXF 393 renal; 101% in the test with SF-268 CNS; 102% in the test with SF-295 CNS; 100% with SF-539 CNS. In addition, the growth in the test with UACC-257 melanoma is 91.5%; in the test on M14 melanoma, 100%.

On to `C=CCn1c(SCC(=O)c2ccc(OC)cc2)nnc1-c1ccc(OC)cc1`, for which the growth is 97.6% with NCI-H23 lung; 87.1% in the test with NCI-H226 lung; 97.4% in the test with NCI-H322M lung; 102% in the test with HOP-62 NSCLC; 102% in the test with NCI-H460 lung; 88.9% in the test on HOP-92 NSCLC. Moreover, the growth with NCI-H522 lung was 99%; in the test on A549/ATCC NSCLC, 99.2%; in the test on 786-0 renal, 99.4%; in the test on COLO 205 colon it was 98.8%; with DU-145 prostate, 99.8%; with K-562 leukemia, 94.7%. Besides, the growth in the test with MALME-3M melanoma was 96.4%; in the test on MDA-MB-231 breast, 94.9%; in the test on RXF 393 renal, 87.9%; with SF-268 CNS it was 95.2%; in the test with SF-295 CNS, 97.7%; with SF-539 CNS it was 100%. The results for the growth in the test on UACC-257 melanoma and in the test with M14 melanoma were 96.8% and 90.9%, respectively.

As to `CNC(=O)c1cc(Oc2ccc3nc(NC(=O)c4cc(C)cc(C)c4)sc3c2)ccn1`, the growth is 97.2% in the test with NCI-H23 lung; 75% with NCI-H226 lung; 103% in the test on NCI-H322M lung; 98.6% in the test on HOP-62 NSCLC; 93.1% in the test with NCI-H460 lung; 9.05% (active) in the test on HOP-92 NSCLC. Besides, the growth with NCI-H522 lung was 84.2%; in the test with A549/ATCC NSCLC, 89.7%; in the test with 786-0 renal it was 59%; with COLO 205 colon, 85.4%; in the test with DU-145 prostate, 93.5%; in the test with K-562 leukemia, 50%. Further, the growth with MALME-3M melanoma was 87.7%; in the test on MDA-MB-231 breast, 84.6%; in the test on RXF 393 renal, 69.2%; in the test on SF-268 CNS it was 82.4%; in the test with SF-295 CNS, 65%; in the test with SF-539 CNS, 85.6%. The growth in the test on UACC-257 melanoma was 89.1%; with M14 melanoma it was 53.6%.

For the compound `CCOc1c(C#N)c(Nc2ccc(S(N)(=O)=O)cc2)c(C#N)c2nnc(C)n12`, the growth with NCI-H23 lung is 93.5%; in the test with NCI-H226 lung it was 105%; with NCI-H322M lung it was 100%; in the test on HOP-62 NSCLC it was 104%; in the test with NCI-H460 lung, 111%; with HOP-92 NSCLC it was 98%. Further, the growth is 95.3% with NCI-H522 lung; 104% in the test on A549/ATCC NSCLC; 110% with 786-0 renal; 105% in the test with COLO 205 colon; 109% with DU-145 prostate; 110% in the test with K-562 leukemia. The growth with MALME-3M melanoma is 99.1%; with MDA-MB-231 breast it was 90.6%; in the test on RXF 393 renal, 132%; in the test on SF-268 CNS it was 99%; with SF-295 CNS, 105%; in the test on SF-539 CNS, 97.2%. Further, the growth was 104% with UACC-257 melanoma and 100% in the test on M14 melanoma.

For `Nc1c(C(=O)c2ccccc2)sc2nc(-c3cnccn3)cc(-c3cccs3)c12`, the growth in the test with NCI-H23 lung was 104%; with NCI-H226 lung, 95.8%; with NCI-H322M lung it was 100%; in the test with HOP-62 NSCLC, 97.6%; with NCI-H460 lung, 103%; with HOP-92 NSCLC it was 106%. Further, the growth in the test on NCI-H522 lung was 96.8%; in the test on A549/ATCC NSCLC it was 102%; in the test on 786-0 renal it was 106%; with COLO 205 colon, 108%; in the test on DU-145 prostate, 106%; in the test with K-562 leukemia, 99.4%. Also, the growth in the test with MALME-3M melanoma is 104%; in the test with MDA-MB-231 breast it was 92.7%; with RXF 393 renal, 108%; in the test on SF-268 CNS it was 97.8%; in the test with SF-295 CNS it was 105%; in the test with SF-539 CNS, 95.2%. For the same compound, the values for the growth in the test on UACC-257 melanoma and in the test with M14 melanoma were 103% and 97.4%, respectively.

As to `COc1ccc(/C=C/C(=O)c2nnn(-c3ccc(C(=O)O)cc3)c2C)cc1OC`, the growth is 105% in the test with NCI-H23 lung; 100% with NCI-H226 lung; 91.3% in the test on NCI-H322M lung; 107% with HOP-62 NSCLC; 107% with NCI-H460 lung; 102% in the test with HOP-92 NSCLC. Further, the growth with NCI-H522 lung is 88.4%; in the test on A549/ATCC NSCLC, 97.5%; with 786-0 renal it was 98.4%; in the test on COLO 205 colon, 109%; in the test with DU-145 prostate it was 104%; in the test with K-562 leukemia, 80.8%. For the same compound, the growth in the test on MALME-3M melanoma was 95.8%; with MDA-MB-231 breast, 96.7%; in the test on RXF 393 renal, 112%; in the test on SF-268 CNS, 99.4%; with SF-295 CNS, 103%; in the test with SF-539 CNS, 91.7%. In addition, the growth in the test with UACC-257 melanoma was 97%; with M14 melanoma it was 92.6%.
